± gives the standard deviation of the averaged measurements. Whole data set: some 33,000 sequences, median “E-score (rank enrichment, -0.5 to 0.5)” near -0.0075, cut for the highest 2% near 0.23. This is one part of a sample in which the highest values are shown more often than they occur.
test system: WT Max(13-93) synthetic (M65Nle); assay: PBM 8-mer E-score (E-score (rank enrichment, -0.5 to 0.5)); higher = stronger preferential binding
Description: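 Protein binding microarray (universal PBM chip covering all 10-mers in fixed probe flanks) with chemically synthesized human Max(13-93) bHLH-LZ analogs (not full-length Max) bearing noncanonical residues (hArg, Tha, Aib, Nle at 65) and aromatic Cys staples. Read-out per 8-mer (and its reverse complement): E-score (rank-based enrichment, -0.5 to 0.5) and Z-score of median probe intensity.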

Sequence	PBM 8-mer E-score
ACTAGTAG	0.11 ± 0.088
TATCATAA	0.239 ± 0.1
AAATGACG	0.0648 ± 0.073
GTATTAGA	0.223 ± 0.014
AAACCCAT	0.236 ± 0.013
CACGTGAC	0.4879 ± 0.0015
GCTCACGA	0.0957 ± 0.066
CTACCCGC	-0.143 ± 0.13
GTTTAAAC	0.254 ± 0.0084
CTATTATA	0.0186 ± 0.0034
AAATTGTT	0.0622 ± 0.024
AGGTTTAA	0.0368 ± 0.0029
AGGATGTG	-0.105 ± 0.014
GGTGGAAA	0.0407 ± 0.064
TTAGAGAA	-0.00786 ± 0.18
AATAACAG	0.17 ± 0.06
ATCTTACG	-0.013 ± 0.042
ACGTGCAG	0.325 ± 0.063
AAGCTGGC	-0.176 ± 0.06
GGCCTTTA	0.0556 ± 0.0086
CCCCTCCC	0.239 ± 0.16
CTACGGGA	0.0112 ± 0.028
CTTCACCC	0.151 ± 0.046
AAGTATAC	0.246 ± 0.014
CGAATCTA	-0.0418 ± 0.067

Sequence	PBM 8-mer E-score
AGTATACA	0.155 ± 0.15
ACACAGAC	0.00286 ± 0.095
CCGAAAGA	-0.0212 ± 0.033
AATTCCCA	0.282 ± 0.0091
CGAGGAAA	0.0336 ± 0.072
AATAAAAA	0.256 ± 0.11
GTGTGTAA	0.0936 ± 0.013
GCTACGTA	0.0754 ± 0.075
GTAAGTTA	0.0737 ± 0.022
ACGTGAAG	0.0785 ± 0.02
GTACTAAA	0.0526 ± 0.051
ACGCATAG	0.0507 ± 0.032
CAACCGGC	-0.263 ± 0.061
GACAACGC	0.1 ± 0.061
CAGCGCCA	-0.237 ± 0.0045
CACGTGCC	0.472 ± 0.0067
AACAGACT	0.125 ± 0.061
GTCCTAAC	-0.0552 ± 0.13
ATATACAC	0.161 ± 0.055
GCACGGAA	-0.00447 ± 0.026
ATGACAAC	0.166 ± 0.029
ACTCGGTG	-0.111 ± 0.026
ACGTGACA	0.366 ± 0.014
AAAATTTT	0.273 ± 0.034
CCATAACA	0.236 ± 0.036

Sequence	PBM 8-mer E-score
ACCTCAAG	0.0864 ± 0.0059
GGGCCATA	0.00373 ± 0.018
CGTATTTA	0.285 ± 0.056
AACATACT	0.0867 ± 0.12
AATTCATG	0.132 ± 0.0098
AATATAAA	0.26 ± 0.1
CTTGAAAA	0.0938 ± 0.0069
CAAACAGC	0.244 ± 0.0038
GTTAGAGA	-0.0703 ± 0.011
GACGTGCA	0.132 ± 0.021
TATTAATA	0.19 ± 0.021
CATATACA	0.271 ± 0.067
CTCGTTCC	-0.0941 ± 0.0052
ATTTAATA	0.23 ± 0.013
CTTTCCAC	0.196 ± 0.17
ACGATATG	0.0765 ± 0.093
GTCATGTA	0.0154 ± 0.027
AGGTGTCC	-0.128 ± 0.054
ATAAAAAA	0.19 ± 0.044
AACGTGAG	0.132 ± 0.048
AATCATTA	0.223 ± 0.072
CCGTGCGC	0.0359 ± 0.14
ACCATGCA	0.221 ± 0.0057
AGGGACAA	-0.0703 ± 0.11
CAAAACAC	0.073 ± 0.066

Sequence	PBM 8-mer E-score
CAAATCCA	0.0485 ± 0.13
ATGTATGC	0.166 ± 0.0091
CTGTCTGA	0.00168 ± 0.0099
CTAAACCC	0.00702 ± 0.049
AAGCGGCC	-0.276 ± 0.054
ACGGGGTC	-0.061 ± 0.014
ACAAAATG	0.3408 ± 0.0015
CTTTCCTA	0.0286 ± 0.077
GGACGTGA	-0.0819 ± 0.01
ACGCCAGC	-0.269 ± 0.085
ACGTGCAT	0.378 ± 0.013
ATAGACGG	0.103 ± 0.018
GCAGTGAA	0.0345 ± 0.11
CCATGTCA	-0.0624 ± 0.05
CCGCTGAC	-0.231 ± 0.04
ATATTAAG	0.131 ± 0.02
ACAAGCAC	0.0152 ± 0.013
AAGTGATG	0.0833 ± 0.02
CATGCATC	0.101 ± 0.018
AGGATATC	0.084 ± 0.03
CTGTAACA	0.044 ± 0.048
CATAATTC	-0.0543 ± 0.0058
ACGTGTGG	0.3 ± 0.048
CGGATGAC	0.00616 ± 0.15
ATGTAATA	0.25 ± 0.011

Sequence	PBM 8-mer E-score
CTCAAAGC	-0.0195 ± 0.016
AGAAAAGC	0.121 ± 0.075
CATGTTGA	0.256 ± 0.1
AAGCACGG	0.0974 ± 0.06
AATGCGAA	0.03 ± 0.03
CGTATGGA	-0.00324 ± 0.07
GATCATAA	0.156 ± 0.094
GTTAAGTA	0.0433 ± 0.015
CCGACCAG	-0.175 ± 0.0087
CCTAAGGA	0.089 ± 0.0031
CATTCCGA	0.0189 ± 0.04
AACAGCCA	0.0334 ± 0.032
CCCGCTAC	0.047 ± 0.0079
CACGCGAG	0.0779 ± 0.018
ATCATTAA	0.238 ± 0.023
AGCAAACC	0.102 ± 0.14
CATGCTAC	0.0659 ± 0.14
CCAGCCGA	-0.272 ± 0.029
ACCAATAT	0.175 ± 0.057
ATTAAATA	0.174 ± 0.085
TCTAACAA	-0.0242 ± 0.029
AAGTGGAT	-0.0604 ± 0.074
CATGATGA	0.233 ± 0.045
ACACCGCA	-0.148 ± 0.046
ATATCGGG	0.19 ± 0.03

Sequence	PBM 8-mer E-score
TAAACACA	0.182 ± 0.021
ACCAGAAA	0.0691 ± 0.0064
CATACATC	0.135 ± 0.022
GTGGACAA	0.236 ± 0.0099
ATAATCAA	0.15 ± 0.011
GTGGTTTA	0.179 ± 0.053
AACGTAAC	0.192 ± 0.0073
TAAAAACA	0.25 ± 0.0036
GTGCTGGA	-0.0429 ± 0.077
AATAGGTA	0.195 ± 0.0039
GCGTGGAC	0.122 ± 0.16
ATAAAAAG	0.283 ± 0.11
GGCATGCA	0.0781 ± 0.042
ACCGGAAA	-0.104 ± 0.11
GTTGATTA	0.2352 ± 0.0022
GCGTGCTA	0.197 ± 0.0073
AGCATTTA	-0.11 ± 0.038
ATATACAG	0.234 ± 0.0072
TATGATCA	0.0122 ± 0.2
TCGTGGAA	0.163 ± 0.02
GGAAAGCA	-0.0514 ± 0.036
AATAACAT	0.181 ± 0.049
AATATTAG	0.152 ± 0.15
AAATGCGA	-0.0159 ± 0.018
TCGTGCAA	0.131 ± 0.057

Sequence	PBM 8-mer E-score
GTATGTAA	0.288 ± 0.0084
ACGTGTTA	0.333 ± 0.053
CCGTTAGC	-0.112 ± 0.12
CTGCCAAG	-0.0342 ± 0.067
GAGTCCCA	-0.0366 ± 0.0061
TATGATAA	0.201 ± 0.065
GTAAAACA	0.142 ± 0.14
CCAGGCGG	-0.0313 ± 0.028
AAGGCAAG	0.149 ± 0.045
GTAACAAA	0.126 ± 0.0055
GTGTGTTA	0.242 ± 0.099
GGTGTAAC	-0.0257 ± 0.043
GCTAAACC	-0.212 ± 0.15
CATGTGAG	0.226 ± 0.08
ACATCACG	0.0554 ± 0.057
ATGGTGCA	0.264 ± 0.074
AAGCATGG	0.219 ± 0.031
ATCATGTA	0.169 ± 0.004
CAGCACCA	-0.0907 ± 0.0017
CCGCAGAG	-0.0777 ± 0.023
CACGGTCG	-0.27 ± 0.0093
TATGCATA	0.181 ± 0.037
